Source: ChEMBL document CHEMBL1157539, “Thousands of chemical starting points for antimalarial lead identification” (Nature, 2010)

Experiments:
Assay type in all cases: functional
Plasmodium falciparum [1] = test: GSK_TCMDC: Inhibition of Plasmodium falciparum 3D7 in whole red blood cells, using parasite LDH activity as an index of growth. Test compounds present at 2uM
Plasmodium falciparum [2] = test: GSK_TCMDC: Inhibition of Plasmodium falciparum Dd2 in whole red blood cells, using parasite LDH activity as an index of growth. Test compounds present at 2uM
HepG2 = test: GSK_TCMDC: Percent inhibition of human HepG2 cell line. Test compounds present at 10uM.

SMILES	Inhibition (Plasmodium falciparum [1]) [%]	Inhibition (Plasmodium falciparum [2]) [%]	Inhibition (HepG2) [%]
COc1ccc(CNCCc2cccs2)cc1-c1ccc(S(=O)(=O)NCCN2CCCC2)cc1.O=C(O)C(F)(F)F	99	30	30
O=S(=O)(c1c(Cl)cc(Cl)cc1Cl)N1CCCCC(c2ccc(Cl)cc2)=N1	95	93	11
CCNC(=O)NC1CCN(Cc2c(-c3cccs3)nc3ccccc3c2C(=O)N[C@@H](C)C2CCCCC2)CC1	95	96	0
O=c1c(Br)ccccc1Br	94	41	98
CCN1CCN(CCCNc2c3ccc(Cl)cc3nc3ccc(O)cc23)CC1	100	1	32
Cc1ccc(NS(=O)(=O)c2ccc(C(C)N3CCC(N4CCCCC4)CC3)cc2)cc1C (stereo not drawn)	97	82	66
Cc1cc(C(=O)NC2CCN(CC3(c4ccccc4)CCCCC3)CC2)on1	97	95	0
Cc1ccc(C(c2nnnn2C2CCCC2)N(Cc2ccco2)Cc2ccccc2Cl)cc1 (stereo not drawn)	85	78	8
COc1cc(CNCCCCCCNCc2cc(OC)c3ccccc3c2OC)c(OC)c2ccccc12.CS(=O)(=O)O	100	40	99
CCOC(=O)c1ccc(NC(=O)N[C@@H](Cc2ccccc2)C(=O)NC2CCN(Cc3ccc(OCCCN(C)C)cc3)C2)cc1 (stereo partly drawn)	91	8	5
CN1CCN(Cc2ccc(-c3cccc(-c4nc5ccccc5[nH]4)c3)cc2)CC1.O=C(O)C(F)(F)F	93	6	21
